Assay in all cases: log2 fold change, soluble protein after heating vs DMSO (PISA); higher = thermal stabilisation; K562 cells, 10 uM, 30 min; active = over 0.2 and 3.5 SD of the protein, either way, in both replicates (recomputed)
Compound in test [1]: COC1=CC=C(C=C1)CN2C=CC3=C2C=C(C=C3)C(=O)NO
Summed up:
(§1)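 K562 cells at 2×10^6 cells/mL were given 10 μM compound for 30 min. Aliquots then went through 3 min of heating across 48°C-58°C, were pooled, and were extracted in PBS with 0.5% NP-40 at 4°C, and the supernatant after 21,000xg for 90 min was quantified by TMTpro 16plex LC-MS/MS with channel sums equalised. Thermal stability relative to control samples, from duplicates, is given as log2 fold change.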

Compound in test [2]: CO[C@H]1C[C@@H]2CC[C@@H](C)[C@@](O)(O2)C(=O)C(=O)N2CCCC[C@H]2C(=O)O[C@H]([C@H](C)C[C@@H]2CC[C@H](n3cnnn3)[C@H](OC)C2)CC(=O)[C@H](C)/C=C(\C)[C@@H](O)[C@@H](OC)C(=O)[C@H](C)C[C@H](C)/C=C/C=C/C=C/1C [zotarolimus]
The essentials:
as §1

Compound in test [3]: COc1cc(C(=O)O)ccc1NC(=O)[C@@H]1N[C@@H](CC(C)(C)C)[C@](C#N)(c2ccc(Cl)cc2F)[C@H]1c1cccc(Cl)c1F [idasanutlin]
The essentials: as §1

Compound in test [4]: COc1cc(Nc2ncc3c(n2)-c2ccc(Cl)cc2C(c2c(F)cccc2OC)=NC3)ccc1C(=O)O [alisertib]
Summed up:
as §1

Compound in test [5]: COc1cc2nc(-c3cc(F)ccc3O)nc(N[C@@H]3CNC[C@H]3C(C)(C)O)c2cc1OC
Summed up: as §1

Compound in test [6]: COc1cccc2cc(-c3nc([C@H]4CC[C@H](C(=O)O)CC4)n4ncnc(N)c34)[nH]c12
Summed up:
as §1

Compound in test [7]: CS(=O)(=O)CCNCc1ccc(-c2ccc3ncnc(Nc4ccc(OCc5cccc(F)c5)c(Cl)c4)c3c2)o1 [lapatinib]
Summed up:
as §1

Compound in test [8]: CS(=O)(=O)N1CCN(Cc2cc3nc(-c4cccc5[nH]ncc45)nc(N4CCOCC4)c3s2)CC1 [pictilisib]
Summed up: as §1

Compound in test [9]: COc1cc2ncnc(Nc3ccc(F)c(Cl)c3)c2cc1OCCCN1CCOCC1 [gefitinib]
The essentials:
as §1

Compound in test [10]: CON(C)C(=O)N1N=C(c2cc(F)ccc2F)S[C@@]1(CCCN)c1ccccc1 [filanesib]
Summed up:
as §1

Targets with a hit are over-represented here; the source holds about 7,900 in all. About 0.6% of all pairs of compound and target were hits. A number with no mark means an inactive call.

Chain of UniProt P11309 (P11309 whole entry, looked up): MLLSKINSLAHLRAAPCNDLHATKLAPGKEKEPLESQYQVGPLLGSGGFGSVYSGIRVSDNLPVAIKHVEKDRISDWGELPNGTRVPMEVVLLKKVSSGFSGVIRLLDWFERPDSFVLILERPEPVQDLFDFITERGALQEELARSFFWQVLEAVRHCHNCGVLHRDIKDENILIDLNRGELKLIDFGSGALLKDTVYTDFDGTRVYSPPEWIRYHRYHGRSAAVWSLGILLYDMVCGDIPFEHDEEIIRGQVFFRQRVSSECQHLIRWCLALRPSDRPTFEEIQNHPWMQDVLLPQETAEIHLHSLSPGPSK
Chain of UniProt Q8N2W9 (Q8N2W9 whole entry, looked up): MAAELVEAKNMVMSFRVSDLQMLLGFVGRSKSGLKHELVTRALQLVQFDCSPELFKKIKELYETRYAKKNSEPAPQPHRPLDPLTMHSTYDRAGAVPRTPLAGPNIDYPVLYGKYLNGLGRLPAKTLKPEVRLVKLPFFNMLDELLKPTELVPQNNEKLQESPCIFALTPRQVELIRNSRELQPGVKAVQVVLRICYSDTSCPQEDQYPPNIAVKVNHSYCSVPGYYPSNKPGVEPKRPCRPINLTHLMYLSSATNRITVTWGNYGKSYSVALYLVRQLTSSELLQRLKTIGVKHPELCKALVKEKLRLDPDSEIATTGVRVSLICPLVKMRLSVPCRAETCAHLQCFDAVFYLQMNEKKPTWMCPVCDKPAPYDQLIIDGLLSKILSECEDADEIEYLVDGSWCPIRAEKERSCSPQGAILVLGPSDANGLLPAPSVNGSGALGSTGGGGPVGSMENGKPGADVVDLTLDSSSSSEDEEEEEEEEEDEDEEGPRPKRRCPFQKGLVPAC
Chain of UniProt Q9UHX1 (Q9UHX1 whole entry, looked up): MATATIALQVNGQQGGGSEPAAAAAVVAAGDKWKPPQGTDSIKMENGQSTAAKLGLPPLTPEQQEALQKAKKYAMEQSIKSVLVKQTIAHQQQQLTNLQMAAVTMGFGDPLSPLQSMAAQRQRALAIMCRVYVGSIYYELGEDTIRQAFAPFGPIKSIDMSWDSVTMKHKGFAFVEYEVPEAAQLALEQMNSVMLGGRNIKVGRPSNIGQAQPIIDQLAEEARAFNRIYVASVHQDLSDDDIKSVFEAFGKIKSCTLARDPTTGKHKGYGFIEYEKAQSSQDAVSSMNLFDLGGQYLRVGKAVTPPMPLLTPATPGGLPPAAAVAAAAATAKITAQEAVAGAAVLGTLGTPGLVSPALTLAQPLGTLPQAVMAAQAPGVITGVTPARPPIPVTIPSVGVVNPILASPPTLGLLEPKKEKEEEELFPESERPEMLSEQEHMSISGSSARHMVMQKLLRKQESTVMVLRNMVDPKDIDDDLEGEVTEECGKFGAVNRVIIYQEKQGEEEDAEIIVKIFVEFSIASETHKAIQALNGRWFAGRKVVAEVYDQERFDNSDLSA
Chain of UniProt Q5THK1 (Q5THK1 whole entry, looked up): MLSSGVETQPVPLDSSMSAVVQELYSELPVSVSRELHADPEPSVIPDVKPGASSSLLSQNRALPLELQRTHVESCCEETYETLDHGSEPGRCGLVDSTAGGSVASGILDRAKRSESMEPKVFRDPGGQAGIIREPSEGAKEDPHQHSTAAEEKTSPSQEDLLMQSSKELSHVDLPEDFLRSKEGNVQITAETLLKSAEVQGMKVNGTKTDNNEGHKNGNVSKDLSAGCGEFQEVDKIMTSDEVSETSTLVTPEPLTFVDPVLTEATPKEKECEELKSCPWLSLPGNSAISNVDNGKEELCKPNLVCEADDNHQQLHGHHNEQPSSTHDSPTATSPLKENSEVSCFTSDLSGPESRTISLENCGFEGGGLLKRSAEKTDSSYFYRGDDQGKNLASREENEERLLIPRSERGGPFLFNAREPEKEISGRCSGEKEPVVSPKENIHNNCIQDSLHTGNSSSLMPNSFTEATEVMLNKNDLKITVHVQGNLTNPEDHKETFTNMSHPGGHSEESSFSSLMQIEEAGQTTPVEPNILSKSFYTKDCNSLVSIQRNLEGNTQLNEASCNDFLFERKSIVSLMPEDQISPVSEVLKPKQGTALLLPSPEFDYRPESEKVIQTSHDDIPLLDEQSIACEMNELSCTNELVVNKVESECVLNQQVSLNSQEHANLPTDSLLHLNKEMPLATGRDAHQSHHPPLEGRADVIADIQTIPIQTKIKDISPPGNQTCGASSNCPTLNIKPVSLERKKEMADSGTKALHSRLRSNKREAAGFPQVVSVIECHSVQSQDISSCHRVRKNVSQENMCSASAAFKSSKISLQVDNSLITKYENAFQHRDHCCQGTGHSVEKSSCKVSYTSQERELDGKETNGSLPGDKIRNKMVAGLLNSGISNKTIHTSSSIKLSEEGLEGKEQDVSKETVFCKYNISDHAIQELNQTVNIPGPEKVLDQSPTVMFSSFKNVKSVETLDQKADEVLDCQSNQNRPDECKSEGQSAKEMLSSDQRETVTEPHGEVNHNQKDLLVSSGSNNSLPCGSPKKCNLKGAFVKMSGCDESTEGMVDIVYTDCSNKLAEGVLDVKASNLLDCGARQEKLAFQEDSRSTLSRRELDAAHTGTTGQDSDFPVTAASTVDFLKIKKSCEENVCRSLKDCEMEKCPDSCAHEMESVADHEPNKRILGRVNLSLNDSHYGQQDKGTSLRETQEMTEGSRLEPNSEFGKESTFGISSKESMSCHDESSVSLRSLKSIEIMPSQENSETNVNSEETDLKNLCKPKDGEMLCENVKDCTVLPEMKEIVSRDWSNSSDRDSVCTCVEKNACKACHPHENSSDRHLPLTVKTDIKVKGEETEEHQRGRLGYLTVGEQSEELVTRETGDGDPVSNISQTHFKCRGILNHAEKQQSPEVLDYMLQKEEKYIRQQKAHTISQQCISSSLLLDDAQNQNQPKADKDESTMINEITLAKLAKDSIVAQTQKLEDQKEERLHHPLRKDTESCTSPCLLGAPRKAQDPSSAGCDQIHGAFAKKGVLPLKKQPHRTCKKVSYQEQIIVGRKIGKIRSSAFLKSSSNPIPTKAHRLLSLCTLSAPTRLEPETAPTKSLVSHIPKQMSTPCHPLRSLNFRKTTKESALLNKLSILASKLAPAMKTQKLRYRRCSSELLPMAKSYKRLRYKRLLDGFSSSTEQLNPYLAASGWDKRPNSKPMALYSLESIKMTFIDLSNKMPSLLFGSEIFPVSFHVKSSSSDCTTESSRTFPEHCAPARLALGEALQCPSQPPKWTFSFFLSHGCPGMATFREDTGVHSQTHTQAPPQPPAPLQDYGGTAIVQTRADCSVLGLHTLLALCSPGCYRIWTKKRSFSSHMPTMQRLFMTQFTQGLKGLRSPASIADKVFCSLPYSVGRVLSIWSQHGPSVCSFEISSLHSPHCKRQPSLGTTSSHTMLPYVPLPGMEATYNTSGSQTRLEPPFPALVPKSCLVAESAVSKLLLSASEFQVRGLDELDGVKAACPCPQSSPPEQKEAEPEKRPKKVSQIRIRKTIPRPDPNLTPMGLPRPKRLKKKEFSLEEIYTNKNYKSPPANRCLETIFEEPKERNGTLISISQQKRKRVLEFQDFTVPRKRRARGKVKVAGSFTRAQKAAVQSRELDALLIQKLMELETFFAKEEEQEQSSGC
Chain of UniProt Q13362 (Q13362 whole entry, looked up): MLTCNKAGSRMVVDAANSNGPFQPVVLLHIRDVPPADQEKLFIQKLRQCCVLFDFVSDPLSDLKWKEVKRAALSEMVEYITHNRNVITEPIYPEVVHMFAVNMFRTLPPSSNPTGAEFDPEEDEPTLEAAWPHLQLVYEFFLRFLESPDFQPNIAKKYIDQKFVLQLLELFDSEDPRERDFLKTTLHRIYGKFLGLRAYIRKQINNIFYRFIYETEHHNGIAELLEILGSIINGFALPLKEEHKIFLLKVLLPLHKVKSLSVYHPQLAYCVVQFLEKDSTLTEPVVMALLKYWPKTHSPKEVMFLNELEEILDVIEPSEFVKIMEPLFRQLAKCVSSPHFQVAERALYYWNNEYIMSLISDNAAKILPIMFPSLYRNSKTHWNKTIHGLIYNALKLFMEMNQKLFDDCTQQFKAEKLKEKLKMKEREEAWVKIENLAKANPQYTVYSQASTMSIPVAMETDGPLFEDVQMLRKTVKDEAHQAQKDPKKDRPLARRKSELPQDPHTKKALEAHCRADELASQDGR
Chain of UniProt Q15173 (Q15173 whole entry, looked up): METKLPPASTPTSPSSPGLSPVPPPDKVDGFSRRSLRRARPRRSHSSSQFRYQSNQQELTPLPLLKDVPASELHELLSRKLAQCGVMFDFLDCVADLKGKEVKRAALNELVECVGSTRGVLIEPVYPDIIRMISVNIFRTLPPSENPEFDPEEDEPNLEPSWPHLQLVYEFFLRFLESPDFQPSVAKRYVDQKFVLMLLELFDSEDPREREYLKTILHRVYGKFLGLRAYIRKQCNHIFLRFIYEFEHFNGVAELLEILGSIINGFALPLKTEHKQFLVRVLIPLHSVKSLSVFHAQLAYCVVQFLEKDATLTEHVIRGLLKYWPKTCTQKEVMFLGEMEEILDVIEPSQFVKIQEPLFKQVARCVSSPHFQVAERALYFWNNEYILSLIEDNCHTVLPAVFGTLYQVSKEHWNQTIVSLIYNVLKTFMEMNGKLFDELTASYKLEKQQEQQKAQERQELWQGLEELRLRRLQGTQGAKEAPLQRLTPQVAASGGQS
Chain of UniProt P60484 (P60484 whole entry, looked up): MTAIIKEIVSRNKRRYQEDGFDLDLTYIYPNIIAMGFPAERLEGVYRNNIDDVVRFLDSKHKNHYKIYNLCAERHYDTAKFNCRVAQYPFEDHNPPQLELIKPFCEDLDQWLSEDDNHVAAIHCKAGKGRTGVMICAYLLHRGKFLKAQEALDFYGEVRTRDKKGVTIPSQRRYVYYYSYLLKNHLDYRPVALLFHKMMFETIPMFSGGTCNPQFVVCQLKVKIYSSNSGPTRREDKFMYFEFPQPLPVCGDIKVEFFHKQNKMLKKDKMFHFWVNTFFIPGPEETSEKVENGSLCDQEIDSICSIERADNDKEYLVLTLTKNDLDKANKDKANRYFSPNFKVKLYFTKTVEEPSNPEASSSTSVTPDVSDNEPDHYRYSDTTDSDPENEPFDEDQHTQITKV

With PCF11 (UniProt O94913), the log2 fold change in test [1] is -0.169; in test [2], -0.119; in test [3], -0.097; in test [4] it was 0.015; in test [5], 0.076; in test [6], 0.106. Also, the log2 fold change in test [7] is 0.012; in [8] it was 0.027.
In the case of PPP2R5B (UniProt Q15173), the log2 fold change in test [3] was -0.065; in test [4], 0.088; in [5] it was 0.148; in test [9], -0.079; in [6], -0.058; in test [7], 0.051. Besides, the log2 fold change in test [8] was 0.01.
For the target PIM1 isoform 2 (UniProt P11309), the log2 fold change in test [4] is 0.267; in test [6] it was -0.327; in test [8], -0.126.
As for PKM isoform 2 (UniProt P14618), the log2 fold change is 0.141 in test [1]; 0.04 in [10]; -0.049 in test [3]; -0.139 in test [4]; 0.141 in [5]; -0.056 in [9]. For the same target, the log2 fold change was 0.059 in test [6], -0.115 in [7] and 0.109 in test [8].
As to POLR2E (UniProt P19388), the log2 fold change in [1] is 0.095; in test [2], -0.065; in test [3] it was -0.061; in test [4], -0.21; in test [5] it was 0.291 (active); in [9] it was 0.007. The results for the log2 fold change in test [6], in [7] and in test [8] were 0.029, -0.013 and 0.063, respectively.
As for PAN2 (UniProt Q504Q3), in test [9], the log2 fold change is 0.013.
In the case of PTEN isoform 2 (UniProt P60484), the log2 fold change in test [1] is 0.081; in test [5] it was -0.251; in [7], 0.094; in test [8] it was -0.028.
As for PMS2CL (UniProt Q68D20), the log2 fold change was -0.254 in test [4], 0.033 in [9] and -0.099 in test [6].
As to PRR14L (UniProt Q5THK1), the log2 fold change is -0.083 in test [2]; 0 in [3]; 0.069 in [5]; -0.065 in test [9]; 0.1 in test [7]; 0.103 in test [8].
PTPA (UniProt A6PVN8): the log2 fold change is 0.019 in test [10]; -0.143 in [2]; 0.09 in test [3]; -0.383 in test [4]; -0.085 in test [5]; 0.021 in test [9]. For the same target, the figures for the log2 fold change in test [6], in test [7] and in test [8] were 0.297, 0.043 and 0.035, respectively.
Take PIAS4 (UniProt Q8N2W9): the log2 fold change is 0.049 in test [1]; -0.566 in test [4]; 0.069 in test [5]; -0.167 in [6]; -0.017 in [7]; -0.257 in [8].
Take PPP2R5C isoform 2 (UniProt Q13362): the log2 fold change in test [1] was 0.159; in test [4] it was 0.005; in test [6], -0.009.
Turning to PPP1R12B isoform 6 (UniProt O60237), the log2 fold change in [9] is 0.077.
In the case of PUF60 isoform 2 (UniProt Q9UHX1), the log2 fold change is 0.18 in test [2]; -0.042 in [3]; -0.203 in test [4]; -0.071 in [5]; 0.027 in [6]; 0.407 in test [7].
In the case of PCNX1 (UniProt Q96RV3), the log2 fold change was -0.059 in [4]; 0.34 in [5]; -0.028 in test [9]; 0.035 in [6]; -0.475 in test [7].
In the case of PRKX (UniProt P51817), the log2 fold change is 0.014 in test [4] and 0.098 in test [6].

For the origin of these results see the supplement of paper PMC10849652.
